Source: PubChem BioAssay (The Scripps Research Institute Molecular Screening Center)
Sampled rows, rich in hits. Any-hit rate of the full collection: about 3.5%.
TEAD-YAP block = TEAD-YAP interaction inhibition, primary screen, TEAD-YAP interaction inhibitor project, luminescence, HEK-TIYL cells; inhibition, % at 9.12 µM; actives 1.4% (n = 640,000); TEAD-Gal4/YAP UAS-luciferase luminescence; in the data active = inhibition above about 32%;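 also: 0% = median of test compound wells and 100% = reference inhibitor wells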
FBW7 act = FBW7 E3 ligase activators, primary screen, biochemical, AlphaScreen, human | F-box/WD repeat-containing protein 7 (Homo sapiens), Q969H0 | AlphaScreen FBW7–phospho-cyclin E peptide binding, activator screen | normalized activity (activation), % at 26.1 µM | actives 0.13% (n = 650,000) | AID 1259310, 2017; in the data active = normalized activity above about 1.9%;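 also: purified mutant Fbw7 with reduced substrate affinity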
GPR151 ag = activators of human GPR151, primary screen, cell-based, PathHunter beta-arrestin, luminescence; G-protein coupled receptor 151 (Homo sapiens), Q8TDV0; activation, % at 11.2 µM; PathHunter beta-arrestin GPR151 cells; actives 1% (n = 650,000); in the data active = activation above about 4.9%;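 also: 0% = median of compound wells and 100% = cells with positive control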
MITF inh = MITF inhibitors, primary screen, biochemical, AlphaScreen, human; AlphaScreen MITF homodimerization, bead proximity signal; actives 0.91% (n = 650,000); inhibition, % at 2.6 µM; Microphthalmia-associated transcription factor (Homo sapiens), O75030; AID 1259374, 2018; in the data active = inhibition above about 50%;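 also: 0% = vehicle wells with protein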
Target sequence (O75030 whole entry, looked up): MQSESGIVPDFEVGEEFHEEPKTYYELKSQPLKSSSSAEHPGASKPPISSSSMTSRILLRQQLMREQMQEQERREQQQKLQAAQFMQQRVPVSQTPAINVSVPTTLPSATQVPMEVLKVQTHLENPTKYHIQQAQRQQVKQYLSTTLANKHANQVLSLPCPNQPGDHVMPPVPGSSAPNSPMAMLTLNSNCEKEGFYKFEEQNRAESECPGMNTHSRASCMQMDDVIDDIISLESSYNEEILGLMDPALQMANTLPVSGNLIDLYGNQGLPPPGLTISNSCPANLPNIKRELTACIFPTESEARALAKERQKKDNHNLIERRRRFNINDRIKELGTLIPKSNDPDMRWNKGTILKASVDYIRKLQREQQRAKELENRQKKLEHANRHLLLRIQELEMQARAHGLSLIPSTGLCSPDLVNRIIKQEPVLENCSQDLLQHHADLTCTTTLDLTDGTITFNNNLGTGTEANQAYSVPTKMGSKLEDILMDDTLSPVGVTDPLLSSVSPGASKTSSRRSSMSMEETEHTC
Numbers without * were called inactive.

Screening CC(=O)NC(C(=O)NC(Cc1ccccc1)C(N)=O)C(C)C (stereo unspecified) returned TEAD-YAP block -1, FBW7 act 2.0*, GPR151 ag 1 and MITF inh 8.
COC(=O)C1=CN(C2CCCC2)C=C(C(=O)OC)C1c1ccc(F)cc1 was read as TEAD-YAP block 7, FBW7 act 3.1*, GPR151 ag -1 and MITF inh 13.
COc1ccc(C(=O)Nn2c(SCC(=O)N3CCC(C)CC3)nc3ccccc3c2=O)cc1 was read as TEAD-YAP block 82*, FBW7 act 0, GPR151 ag 1 and MITF inh 7.
For COc1cc(OC)cc(C(=O)N2CCN(Cc3cccc(Oc4ccccc4)c3)CC2)c1 the results were TEAD-YAP block -3, FBW7 act 0, GPR151 ag 2 and MITF inh 37.
Screening CCc1ccc2c(c1)/C(=c1/sc3n(c1=O)CN(c1cccc(C(=O)O)c1)CN=3)C(=O)N2 returned TEAD-YAP block -1, FBW7 act 3.9*, GPR151 ag -1 and MITF inh 3.
CC(NC(=O)NC12CC3CC(CC(C3)C1)C2)C(=O)O (stereo unspecified) was read as TEAD-YAP block 1, FBW7 act 0, GPR151 ag -1 and MITF inh 0.
CCOC(=O)c1c(NC(=O)C2COc3ccccc3O2)sc2c1CCC(C)C2 (stereo unspecified) was read as TEAD-YAP block -2, FBW7 act 0, GPR151 ag 1 and MITF inh -10.
COc1cc(NC(=O)c2ccc(-c3ccc(C(N)=O)cc3)s2)cc(OC)c1OC was read as TEAD-YAP block 10, FBW7 act 0, GPR151 ag 0 and MITF inh 2.
Screening O=C(CC1C(=O)NCCN1Cc1cccc(F)c1F)NC1CC1 (stereo unspecified) returned TEAD-YAP block -6, FBW7 act 0, GPR151 ag 3 and MITF inh -2.
O=C(Nc1sc2c(c1C(=O)NCc1ccccc1)CCCC2)c1ccccc1F was read as TEAD-YAP block 12, FBW7 act 0, GPR151 ag 0 and MITF inh -7.
`C/C(=N\NC(N)=S)c1cc(Cl)sc1Cl` gave TEAD-YAP block 33*, FBW7 act 1, GPR151 ag 0 and MITF inh 6.
CCNc1nc(Oc2ccc(C(=O)OCC)cc2)nc(N(C)C)n1 was read as TEAD-YAP block -2, FBW7 act 0, GPR151 ag 1 and MITF inh -13.
O=C(N/N=C/c1cc2c([nH]1)CCCC2)c1n[nH]c2c1CCC2 was read as TEAD-YAP block 33*, FBW7 act 0, GPR151 ag -1 and MITF inh 21.
CCCNc1ccc2ncc(-c3ccc(O)cc3)n2n1 was read as TEAD-YAP block 77*, FBW7 act 0, GPR151 ag -1 and MITF inh -27.
N#Cc1cc2c(nc1SCC(=O)Nc1nc3ccccc3s1)CCC2 was read as TEAD-YAP block 90*, FBW7 act 0, GPR151 ag 1 and MITF inh 3.
Screening CC(=O)N(/C=C1\Sc2ccccc2C1=O)c1ccc(C)cc1 returned TEAD-YAP block 70*, FBW7 act 0, GPR151 ag -3 and MITF inh 14.
For COc1ccc(-n2ncc3c(Nc4cc(C)ccc4C)ncnc32)cc1 the results were TEAD-YAP block 40*, FBW7 act 0, GPR151 ag -2 and MITF inh -1.
Screening CC1=NN(c2nc3ccccc3s2)C(=O)/C1=C\N(C)C returned TEAD-YAP block 68*, FBW7 act 0, GPR151 ag -9 and MITF inh 9.
`Cc1ccccc1NC=C1C(=O)OC(C)(C)OC1=O` gave TEAD-YAP block 6, FBW7 act 0, GPR151 ag 0 and MITF inh 0.
For Cc1ccc(CNS(=O)(=O)c2ccc(F)cc2)cc1 the results were TEAD-YAP block -12, FBW7 act 0, GPR151 ag 3 and MITF inh -11.
`Cc1ccc(-c2cc(C(=O)Nc3nc4ccc(Br)cc4s3)c3ccccc3n2)s1` gave TEAD-YAP block 7, FBW7 act 0, GPR151 ag -1 and MITF inh -2.
COc1cc(C(=O)Nc2cccc(-c3nc4ncccc4o3)c2)ccc1OCc1ccc(Cl)cc1 was read as TEAD-YAP block 6, FBW7 act 0, GPR151 ag 0 and MITF inh 13.
`CN1CCN(CCCOc2ccc(Cc3ccccc3)cc2)CC1` gave TEAD-YAP block 4, FBW7 act 0, GPR151 ag 0 and MITF inh -4.
